Active and inactive are the calls of the source.
Experiments:
[1] = E. coli DRC41 culture turbidity changes, primary screen, E. coli filamentation inducer project, strain DRC41, OD650, 48 h (AID 1152);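 further: E. coli MC1000 strain DRC41 lacking acrAB efflux pump and sulA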; conditions: E. coli DRC41 (acrAB sulA), higher = more signal, called active from +8 up or from −8 down
[2] = small-molecule binders of probe aLefty1, primary screen, biochemical, small-molecule microarray, 635/667 nm fluorescence (AID 1153); conditions: higher = more signal;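 further: score merges spot fluorescence with signal-to-noise ratio from the scanned slide images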
[3] = PSAC antagonists in infected red cells, primary screen, cell-based, P. falciparum Indochina, OD700, 1 h (AID 1154); conditions: P. falciparum Indochina infected RBC osmotic lysis, higher = more signal, called active from +8 up or from −8 down
[4] = PSAC antagonists in infected red cells, primary screen, cell-based, P. falciparum Indochina, OD700, 2 h (AID 1155);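 further: lysis reports solute entry through the parasite surface anion channel PSAC; channel blockers reduce lysis of infected cells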; conditions: P. falciparum Indochina infected erythrocytes, osmotic lysis OD700; higher = more signal, called active from +8 up or from −8 down
[5] = osmotic lysis modulators in infected erythrocytes, primary screen, PSAC antagonist project, cell-based, P. falciparum Indochina, OD700, 3 h (AID 1156); conditions: higher = more signal, called active from +8 up or from −8 down
[6] = PSAC antagonists in infected red cells, primary screen, cell-based, P. falciparum Indochina, OD700, 18 h (AID 1157); conditions: P. falciparum Indochina infected erythrocytes, osmotic lysis OD700, 18 h; higher = more signal, called active from +8 up or from −8 down
[7] = modulators of S6 phosphorylation in cells, primary screen, cell-based, A549, cytoblot, luminescence, serum-stimulated (AID 1158); conditions: A549 phospho-S6 cytoblot, 5 h, higher = more signal;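 further: serum-stimulated A549 lung adenocarcinoma cells; signal is phosphorylated S6 detected by cytoblot immunostaining with HRP secondary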
[8] = molecular target: NADPH oxidase 2 (Homo sapiens) (UniProt P04839); test: NOX2-dependent H2O2 signal modulators, primary screen, NOX inhibitor project, cell-based, HEK293-NOX2, PMA-stimulated, Amplex Red fluorescence (AID 1159); conditions: 45 min, higher = more signal, called active from +8 up or from −8 down; further: test concentration not given here
[9] = molecular target: NADPH oxidase 4 (Homo sapiens) (UniProt Q9NPH5); test: NOX4-dependent H2O2 signal modulators, primary screen, NOX inhibitor project, cell-based, HEK293-NOX4, tetracycline-induced, Amplex Red fluorescence (AID 1160); conditions: 45 min, higher = more signal, called active from +8 up or from −8 down
[10] = molecular target: NADPH oxidase 5 (Homo sapiens) (UniProt Q96PH1); test: NOX5-dependent H2O2 signal modulators, primary screen, NOX inhibitor project, cell-based, HEK293-NOX5, Amplex Red fluorescence (AID 1161); conditions: HEK293-NOX5, ionomycin, 45 min, higher = more signal
[11] = A549 cell viability effects, profiling panel, calcein-AM fluorescence, 48 h, basal (AID 1162); conditions: higher = more signal; further: test concentration not given here
[12] = adipocyte viability effects, profiling panel, cell-based, 3T3-L1 adipocytes, calcein-AM fluorescence, 48 h, basal (AID 1163); conditions: 3T3-L1 adipocytes viability, higher = more signal; further: test concentration not given here
[13] = HepG2 cell viability effects, profiling panel, calcein-AM fluorescence, 48 h, basal (AID 1164); conditions: higher = more signal; further: test concentration not given here
[14] = MM1S cell viability effects, profiling panel, calcein-AM fluorescence, 48 h, basal (AID 1165); conditions: higher = more signal;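 further: viability of MM1S multiple myeloma cells under basal unstimulated conditions; test concentration not given here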
[15] = basal RPMI8226 viability, no added stimulus, profiling panel, cell-based, calcein-AM fluorescence, 48 h, PK04 Diversity Set (AID 1166); conditions: RPMI8226 myeloma viability, higher = more signal;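 further: cells grown under basal conditions without added stimulus; test concentration not given here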
[16] = basal HepG2 mitochondrial membrane potential changes, profiling panel, cell-based, JC-1 fluorescence, 24 h, 100 nL compound (AID 1167); conditions: higher = more signal; further: test concentration not given here
[17] = basal 3T3-L1 adipocyte mitochondrial potential changes, profiling panel, cell-based, JC-1 fluorescence, 3T3-L1 adipocytes, 24 h, 100 nL compound (AID 1168); conditions: JC-1 mitochondrial fluorescence, higher = more signal, called active from +8 up or from −8 down; further: test concentration not given here
[18] = basal RPMI8226 mitochondrial membrane potential changes, profiling panel, cell-based, JC-1 fluorescence, 24 h, 100 nL compound (AID 1169); conditions: RPMI8226 myeloma, JC-1 mitochondrial potential fluorescence, higher = more signal; further: test concentration not given here
[19] = basal MM1S mitochondrial membrane potential changes, profiling panel, cell-based, JC-1 fluorescence, 24 h, 100 nL compound (AID 1170); conditions: higher = more signal; further: test concentration not given here
[20] = A549 lung cancer cell viability effects, profiling panel, resazurin fluorescence, 24 h, PK04 Diversity Set (AID 1171); conditions: higher = more signal, called active from +8 up or from −8 down; further: test concentration not given here

Chain of NADPH oxidase 5 (Homo sapiens) (Q96PH1 whole entry, looked up): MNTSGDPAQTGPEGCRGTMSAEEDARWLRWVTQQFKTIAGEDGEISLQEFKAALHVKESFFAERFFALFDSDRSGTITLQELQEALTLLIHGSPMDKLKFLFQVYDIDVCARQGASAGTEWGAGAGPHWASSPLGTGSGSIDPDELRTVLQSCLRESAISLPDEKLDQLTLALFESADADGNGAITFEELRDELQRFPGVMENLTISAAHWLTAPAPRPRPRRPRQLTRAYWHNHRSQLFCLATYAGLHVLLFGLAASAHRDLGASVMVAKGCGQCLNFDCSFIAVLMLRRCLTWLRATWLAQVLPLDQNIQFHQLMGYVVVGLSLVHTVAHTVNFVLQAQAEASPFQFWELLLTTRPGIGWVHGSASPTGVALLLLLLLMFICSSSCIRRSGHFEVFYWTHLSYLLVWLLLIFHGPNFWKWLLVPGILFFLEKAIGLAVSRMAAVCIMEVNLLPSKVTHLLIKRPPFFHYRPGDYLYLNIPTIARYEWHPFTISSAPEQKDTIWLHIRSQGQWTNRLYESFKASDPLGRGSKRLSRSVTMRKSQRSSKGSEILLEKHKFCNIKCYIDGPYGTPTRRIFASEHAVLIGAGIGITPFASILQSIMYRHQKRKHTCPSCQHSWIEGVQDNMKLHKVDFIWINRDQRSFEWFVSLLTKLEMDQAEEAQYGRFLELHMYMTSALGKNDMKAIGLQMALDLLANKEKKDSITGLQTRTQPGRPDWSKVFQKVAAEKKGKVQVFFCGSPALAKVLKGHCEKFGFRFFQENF
Chain of NADPH oxidase 2 (Homo sapiens) (P04839 whole entry, looked up): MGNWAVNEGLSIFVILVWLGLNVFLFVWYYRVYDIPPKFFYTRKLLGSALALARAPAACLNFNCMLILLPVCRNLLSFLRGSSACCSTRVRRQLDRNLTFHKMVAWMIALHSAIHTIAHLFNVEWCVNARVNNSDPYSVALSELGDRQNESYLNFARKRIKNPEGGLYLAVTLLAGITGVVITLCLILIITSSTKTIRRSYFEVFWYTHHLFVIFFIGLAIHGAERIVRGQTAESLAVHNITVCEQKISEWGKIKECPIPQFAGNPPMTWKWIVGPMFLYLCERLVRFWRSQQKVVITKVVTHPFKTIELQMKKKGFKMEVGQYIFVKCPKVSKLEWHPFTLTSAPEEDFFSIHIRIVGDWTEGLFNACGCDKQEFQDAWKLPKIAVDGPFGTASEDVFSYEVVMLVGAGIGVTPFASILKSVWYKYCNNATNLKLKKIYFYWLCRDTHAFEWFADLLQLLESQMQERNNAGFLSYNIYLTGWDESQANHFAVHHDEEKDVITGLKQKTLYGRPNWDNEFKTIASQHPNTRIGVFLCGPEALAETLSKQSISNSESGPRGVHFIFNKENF
Chain of NADPH oxidase 4 (Homo sapiens) (Q9NPH5 whole entry, looked up): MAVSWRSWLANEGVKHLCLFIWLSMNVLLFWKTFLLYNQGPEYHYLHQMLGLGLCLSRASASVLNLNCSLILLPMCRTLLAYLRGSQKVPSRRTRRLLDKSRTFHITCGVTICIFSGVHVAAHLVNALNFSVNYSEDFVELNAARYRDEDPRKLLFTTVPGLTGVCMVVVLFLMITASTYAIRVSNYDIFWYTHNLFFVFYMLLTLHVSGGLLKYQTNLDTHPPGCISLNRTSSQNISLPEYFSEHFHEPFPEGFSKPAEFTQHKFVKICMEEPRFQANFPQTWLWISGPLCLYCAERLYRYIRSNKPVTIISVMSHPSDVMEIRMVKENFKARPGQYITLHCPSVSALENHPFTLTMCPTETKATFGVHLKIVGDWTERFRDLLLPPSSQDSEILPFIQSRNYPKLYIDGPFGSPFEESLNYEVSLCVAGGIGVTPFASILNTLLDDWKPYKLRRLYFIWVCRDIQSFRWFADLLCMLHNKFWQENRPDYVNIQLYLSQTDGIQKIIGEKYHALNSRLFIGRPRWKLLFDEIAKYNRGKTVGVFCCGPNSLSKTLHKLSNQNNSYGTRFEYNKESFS

SMILES	z-score [1]	composite z-score [2]	z-score [3]	z-score [4]	z-score [5]	z-score [6]	z-score [7]	z-score [8]	z-score [9]	z-score [10]	z-score [11]	z-score [12]	z-score [13]	z-score [14]	z-score [15]	z-score [16]	z-score [17]	z-score [18]	z-score [19]	z-score [20]
COC(=O)Cn1c(C(=O)N2CCCC2)cc2c1C[C@H]1CN(C(=O)c3ccccc3)[C@@](Cc3ccc(F)cc3)(C(=O)OC)[C@@H]21	-0.246 (inactive)	-0.041	1.32 (inactive)	-0.428 (inactive)	-0.865 (inactive)	-1.71 (inactive)	3.59	0.215 (inactive)	1.31 (inactive)	-1.46	1.13	0.0791	0.476	-0.297	0.63	0.669	-1.47 (inactive)	-0.135	-1.68	-0.581 (inactive)
NCCCCCCNC(=O)[C@@H]1C[C@@H]2C(=O)N3CCC[C@H]3C(=O)N2[C@@H]1c1ccc(O)cc1	-1.12 (inactive)	-0.508	1.67 (inactive)	0.026 (inactive)	-0.653 (inactive)	0.105 (inactive)	-0.164	0.162 (inactive)	0.116 (inactive)	-0.515	-0.428	0.548	0.442	-0.0269	-0.292	-0.0719	-0.202 (inactive)	0.0552	0.0553	-0.578 (inactive)
C=CCOC(=O)[C@@H]1[C@H]2C(=O)O[C@H](c3ccccc3)[C@H](c3ccccc3)N2[C@H](c2ccc(OCCOC(=O)[C@H]3C[C@H]4C(=O)N[C@@H](CCCC[N+](C)(C)C)C(=O)N4[C@H]3c3ccc(O)cc3)cc2)[C@@]12C(=O)Nc1ccc(I)cc12	-0.451 (inactive)	0.113	2.42 (inactive)	1.57 (inactive)	0.511 (inactive)	0.792 (inactive)	-0.281	1.4 (inactive)	1.06 (inactive)	1.24	-0.105	-1.19	-0.591	-0.477	-0.362	-2.03	0.178 (inactive)	-0.275	-1.13	-0.173 (inactive)
C=C(/C(=C/C[C@@H](OC(=O)c1ccncc1)c1ccc(OCCO)cc1)c1cc(C(=O)OC)ccc1OC)C(C)C	0.927 (inactive)	-0.0984	17.9 (active)	2.79 (inactive)	2.56 (inactive)	1.02 (inactive)	0.596	-2.45 (inactive)	-1.24 (inactive)	-1.86	-0.738	0.61	0.391	-0.166	0.687	2.81	0.436 (inactive)	-0.177	-0.744	1.4 (inactive)
C=CCOC(=O)[C@H]1[C@@H]2C(=O)O[C@@H](c3ccccc3)[C@@H](c3ccccc3)N2[C@@H](c2ccc(OCCOC(=O)[C@H]3C[C@H]4C(=O)N[C@@H](CCCC[N+](C)(C)C)C(=O)N4[C@H]3c3cccc(OCCO)c3)cc2)[C@]12C(=O)Nc1ccc(I)cc12	0.039 (inactive)	-0.17	3.12 (inactive)	2.53 (inactive)	1.58 (inactive)	1.68 (inactive)	0.4	0.822 (inactive)	0.0287 (inactive)	0.14	-0.319	-0.0546	1.67	0.596	0.532	-2	-0.124 (inactive)	-0.51	-1.31	0.134 (inactive)
CC(C)N1CC=CC23O[C@@H]4C=CCOC(=O)[C@@H]4[C@H]2C(=O)N(C(C)CO)[C@@H]3C1=O (stereo not given in full)	-0.32 (inactive)	0.233	0.287 (inactive)	0.0397 (inactive)	0.112 (inactive)	0.111 (inactive)	0.74	0.67 (inactive)	0.266 (inactive)	0.393	-0.327	-0.153	-0.719	1.15	-0.186	-0.664	-0.668 (inactive)	-0.166	0.462	0.226 (inactive)
C=C[C@H](COC(C)=O)NS(=O)(=O)c1ccc(Br)cc1	0.348 (inactive)	0.0056	0.174 (inactive)	-0.191 (inactive)	-0.3 (inactive)	0.252 (inactive)	0.16	1.96 (inactive)	-0.0653 (inactive)	0.0573	0.0955	-0.569	1.05	0.661	0.402	0.549	0.0685 (inactive)	-0.616	0.651	-0.201 (inactive)
C=C(C(=O)CC[C@H](OC(C)=O)c1cccc(OCCO)c1)C(C)C	0.667 (inactive)	-0.283	2.12 (inactive)	-1.94 (inactive)	1.7 (inactive)	-1.7 (inactive)	0.617	-1.48 (inactive)	-0.481 (inactive)	-1.61	-0.271	0.8	-0.979	-0.624	-0.814	-1.1	0.113 (inactive)	-0.427	0.89	-0.62 (inactive)
Cc1ccc(S[C@]2(C(=O)O)CC(=O)N(Cc3ccccc3Cl)[C@@H]2c2ccc(CO)cc2)cc1	0.33 (inactive)	-0.112	2.67 (inactive)	-0.185 (inactive)	0.825 (inactive)	0.55 (inactive)	0.227	0.646 (inactive)	-1.5 (inactive)	0.432	0.322	0.152	-0.0394	-0.217	-1.44	-0.0706	-0.672 (inactive)	-0.509	1.37	-0.462 (inactive)

From PubChem BioAssay
